The labels stand for the following.
T1: UNK ZnF1-6 (called full-length) (human, UniProt Q9C0B0 30-357)
T1 sequence: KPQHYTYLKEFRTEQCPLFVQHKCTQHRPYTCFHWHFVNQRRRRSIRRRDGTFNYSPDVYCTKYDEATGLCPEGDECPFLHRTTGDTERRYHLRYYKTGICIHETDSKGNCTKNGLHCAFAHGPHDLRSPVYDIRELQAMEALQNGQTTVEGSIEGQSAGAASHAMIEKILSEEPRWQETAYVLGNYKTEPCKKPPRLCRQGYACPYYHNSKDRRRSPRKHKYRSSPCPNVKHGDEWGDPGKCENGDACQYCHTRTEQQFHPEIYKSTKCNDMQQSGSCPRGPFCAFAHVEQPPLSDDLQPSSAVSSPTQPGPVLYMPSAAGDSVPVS

B1: ENSG00000198589:be:win_3501|CDS|ENSG00000198589|bound_else_gene|NA|bound_elsewhere_windowed (ssRNA)
RNA: GGGAGUUCUACAGUCCGACGAUCUGAUACUGAAACUCAAGAUUCUAAAGAUUCUGGAAUUCAGACUAUGACAGCAUCAGGGUCUUCAGCUAUGUCACCAGAAACUACUGUUUCCCAAAUAGCUGUAGAAUCAGACCUUGGUCACAACAGAGGAUUGAGCAUCA
B2: chr5:136975339:136975545:-|3pUTR|ENSG00000152377|msi1|total|mutant (ssRNA)
RNA: GGGAGUUCUACAGUCCGACGAUCAGAGCCCAUCAAAUCCUGAGUGUCAGUUUGUUGUCCCUAUUGCCGAUGAAACCGUGAUGCCGCAAAAACCCCGUAAAUUCUGAAUGCUUUUCCACGCCGACUUAUCUGGAAUGUGAACACCAACAGAGGAUUGAGCAUCA
B3: chr3:124966548:124966651:-|3pUTR|ENSG00000173706|unk|total|mutant (ssRNA)
RNA: GGGAGUUCUACAGUCCGACGAUCAGGAAGAAUGCAAAGUUCAGUAUUUCAAUACUUUGUAUUUUACUUGAAAUUACCCUCCGCCGCAUCUUUUUUUUCCUGUCUGAAAGCUUUUGUGUGGAUGAGAAGGGACAUUUCAUUUCCCAACAGAGGAUUGAGCAUCA
B4: ENSG00000124766:be:win_801|CDS|ENSG00000124766|bound_else_gene|NA|bound_elsewhere_windowed (ssRNA)
RNA: GGGAGUUCUACAGUCCGACGAUCCUCGGCCUCCGCCUCCUCGGCAGCCUCGGCCUCCGCAGCGCUCGCGGCCCCGGGCAAGCACCUGGCGGAGAAGAAGGUGAAGCGCGUCUACCUGUUCGGCGGCCUGGGCACGUCGUCGUCCAACAGAGGAUUGAGCAUCA
B5: ENSG00000101945:stop:overlap|stop_codon|ENSG00000101945|stop_codon|NA|stop_codon (ssRNA)
RNA: GGGAGUUCUACAGUCCGACGAUCAGAAGCGGGUCCGUAUUGAAUGCAAGUGUGGGACUGAGUCCUGCCGCAAAUACCUCUUCUAGCCCUUAGAAGUCUGAGGCCAGACUGACUGAGGGGGCCUGAAGCUACAUGCACCUCCCCCAACAGAGGAUUGAGCAUCA
B6: chr12:24812577:24812678:-|3pUTR|ENSG00000060982|msi1|FALSE|unique (ssRNA)
RNA: GGGAGUUCUACAGUCCGACGAUCAUCCAAAGGAGCUUUUUCCUUAUUCUGUCAAGCAUUGAGAUCUUCUUCAGCUUUCAAUGUAGUUGCUAAAUACAAAUAAUGCUACUAGGUAGUGACUAAAUAUAGCAAACACUUCAUCAGCAACAGAGGAUUGAGCAUCA
B7: chr10:22535117:22535218:-|3pUTR|ENSG00000150867|unk|FALSE|unique (ssRNA)
RNA: GGGAGUUCUACAGUCCGACGAUCAAGGUACACAUACAUUAUUUGAGUAACUGUUUCCUUGGGGGCCAAUCUGUGUAUGCUUUUAGAAGUUUACAGAAUGCUUUUAUUUUUGUCUAUAACAAACAGUCUGUCAUUUAUUUCUGUCAACAGAGGAUUGAGCAUCA
B8: chr9:76611375:76614569:-|three_prime_utr|ENSG00000106772|control|control|control (ssRNA)
RNA: GGGAGUUCUACAGUCCGACGAUCAUGUUACCUUUUUCCACUUUGCACUACCUGGUGCCAUUCUAAAUUUCUAAGGGGAAAAAUAGAAAGUUUGUUUACUCUUAAGAUAUUUUAUGAAAUUGUGUGUACUUUCCUAUUUUGCCACAACAGAGGAUUGAGCAUCA
B9: chr12:131960804:131960905:+|CDS|ENSG00000183495|unk|total|mutant (ssRNA)
RNA: GGGAGUUCUACAGUCCGACGAUCCCCUCAGCAAGCCCGUCGGCACCCCAGUCUCCCAGUUAUCAAAUACAGCAGCUGAUGAACCGGAGCCCUGCAACCGGGCAGAACGUGAACAUCACCCUGCAGAGCGUGGGCCCUGUCGUCCAACAGAGGAUUGAGCAUCA
B10: chr1:154944474:154944574:-|3pUTR|ENSG00000163346|msi1_unk|FALSE|overlapping (ssRNA)
RNA: GGGAGUUCUACAGUCCGACGAUCUCGAGGCCCAGCACGAGGACUUACCCUGGGGUUUUGUUAGGUUUGGAAGCAGCUGUCCCUAGGGGGUGAAGUCCCCCCCCUUUUUUUUUUUACCCCUGCUUCUCCCACGGCUUCACCUCCCAACAGAGGAUUGAGCAUCA
B11: chr7:32869766:32869881:-|CDS|ENSG00000170852|unk|FALSE|bound_elsewhere (ssRNA)
RNA: GGGAGUUCUACAGUCCGACGAUCAUGUACUGUUAUUUUCCAAGGUCUGACUCAUGGGUAGAAAUGGCCAUGAGACAGACUAGUAGGUCCUUUGCUUCAGCUGCAGCUUUUGGUGAUAAAAUUUUCUAUAUUGGAGGGUUGCAUCAACAGAGGAUUGAGCAUCA
B12: chr2:42682433:42682535:+|CDS|ENSG00000057935|unk|FALSE|unique (ssRNA)
RNA: GGGAGUUCUACAGUCCGACGAUCUCACGCUAUGGAUACAUUGUAUAGACACAGCUAUGAUUUGAGCAGUGCCAUUAGUGUCUUAGUACCACUCGGAGGACCUGUUUUAUGCAGAGAUGAAAUGGAGGAAUGGUCAGCCUCUGACAACAGAGGAUUGAGCAUCA
B13: chr1:64832709:64832810:+|3pUTR|ENSG00000162437|msi1|total|mutant (ssRNA)
RNA: GGGAGUUCUACAGUCCGACGAUCACAGCCCGAAAGUUUAAGGUAAUUUCUAAGUAUACUACCUAUAAGUAACUGAUAAGAAUCCGGCAUCAUUCAGUGAUACCGCAGAUGACUAAUGGGUUUUUCAGGCCCUGCACUUCUCUUCAACAGAGGAUUGAGCAUCA
B14: chr7:16784014:16784129:+|3pUTR|ENSG00000106537|msi1_unk|total|mutant (ssRNA)
RNA: GGGAGUUCUACAGUCCGACGAUCGAUAAUUUACUUGCCGUCUUUUAUGAUUACACCAAUGUAUUCCCGAAACCGUUAUGUCUCCGGAAAUUGUGGUUUAAUUUUUGACUUUUACAGGUAAGUGCAAAGGAGAAGUGGUUUCAUCAACAGAGGAUUGAGCAUCA
B15: chr8:79641408:79641533:+|CDS|ENSG00000104435|unk|total|mutant (ssRNA)
RNA: GGGAGUUCUACAGUCCGACGAUCCCAGGCUUUUGAGCUGAUCUUGAAGCCACCAUCUCCUAUCUCAGAAGCCCCACGAACUUCCGCUUCUCCAAAGAAGAAAGACCUGUCCCUGGAGGAGAUCCAGAAGAAACUGGAGGCUGCCAACAGAGGAUUGAGCAUCA
B16: ENSG00000107863:be:win_6101|3pUTR|ENSG00000107863|bound_else_gene|NA|bound_elsewhere_windowed (ssRNA)
RNA: GGGAGUUCUACAGUCCGACGAUCGCAAGGUAUUUGUUGCAACUUACUACAUAGCAUAUACCCAAAAUCACUGAAGAAAAUCGCUGGCAUCAGUGUGCAGCAAAUUUGUUCUUUUGGUUUCAUCACUAACAAAAGUGCCUCAUCCAACAGAGGAUUGAGCAUCA
B17: chr14:102081487:102081564:-|3pUTR|ENSG00000080824|msi1_unk|FALSE|overlapping (ssRNA)
RNA: GGGAGUUCUACAGUCCGACGAUCGAAGAUAAGAUUUCUGUCUACUAAGUGAUGCUGUGAUACCUUAGGCACUAAAGCAGAGCUAGUAAUGCUUUUUGAGUUUCAUGUUGGUUUAUUUUCACAGAUUGGGGUAACGUGCACUGUCAACAGAGGAUUGAGCAUCA
B18: chr14:54957033:54957204:-|CDS|ENSG00000198554|control|control|control (ssRNA)
RNA: GGGAGUUCUACAGUCCGACGAUCGCACGUUCAACUAAUAUUUUAGACAAUAUGGGCAAAUCAUCCAAGAAAUCCACUGCACUUAGUCGAACUACAAAUAAUGAAAAGUCUCCCAUUAUAAAGCCUCUGAUUCCAAAGCCGAAGCAACAGAGGAUUGAGCAUCA
B19: chrX:55006554:55006655:+|CDS|ENSG00000169188|unk|FALSE|unique (ssRNA)
RNA: GGGAGUUCUACAGUCCGACGAUCAGGGCGCAAGUGGAUGGACAGCUUGCUCAGUAACUUGGGGUGCCAGUCUGCCUCUCAUGUAGGGCCCUUCAUCGAUAGCUACCGCUGCUUCCAACCAAAGCAGGAGGGGGCCUUCACCUGCAACAGAGGAUUGAGCAUCA
B20: chrX:112630647:112631419:-|three_prime_utr|ENSG00000182508|control|control|control (ssRNA)
RNA: GGGAGUUCUACAGUCCGACGAUCAGAAGAUUGGAGAGGGUGGGAAAGGGGAGGAGGGAGCCCUGAAAAGAGGUACUAAGGAUUAGGCCAUUUGUCAUCUGACUGUCAUUAGCAUAGCCUAGUGUUUGCAUGCUUUUUAAACUACAACAGAGGAUUGAGCAUCA
B21: chr1:173887777:173887878:+|3pUTR|ENSG00000185278|unk|FALSE|unique (ssRNA)
RNA: GGGAGUUCUACAGUCCGACGAUCAAAGAGAUUUGGCAGAGGGACAGGUUGUACCUGCACUGGUGAACCAUCUGUGAGAAUGUUAGUCAUGUGCUCCUUUCCUGAGAUUGCUUUGUGGUAUGUGAAAAGGUGGGUAGAAAAGAACAACAGAGGAUUGAGCAUCA
B22: chr1:93180074:93180188:-|CDS|ENSG00000117500|unk|FALSE|bound_elsewhere (ssRNA)
RNA: GGGAGUUCUACAGUCCGACGAUCCUGGCCGCUCUGCCUCCGGUGCUGCUGCCUGGGGCGGCCGGCUUCACACCUUCCCUCGAUAGCGACUUCACCUUUACCCUUCCCGCCGGCCAGAAGGAGUGCUUCUACCAGCCCAUGCCCCAACAGAGGAUUGAGCAUCA

This note sets out measurements from paper PMC12136788.

The full ranking holds about 5,800 sequences; the median of “enrichment r” is about 0.68, and the highest 2% start at about 11. Not all results are given here.

This assay addresses T1, UNK ZnF1-6 (called full-length). Description: nsRBNS (natural sequence RNA bind-n-seq); RBNS binding buffer (assumed for nsRBNS): 25 mM Tris pH 7.5, 150 mM KCl, 3 mM MgCl2, 0.01% Triton X-100, 500 ug/ml BSA, 20 U/ml SUPERase-In, 4 C; UNK is unkempt and MSI1 is Musashi-1; names of the RNAs are library labels; protein concentration not given here; high values mean tight binding.
B1 displayed a binding signal of 0.311 enrichment R.

For the molecule B2, the binding signal is 0.528 enrichment R. Molecule B3 displayed a binding signal of 0.473 enrichment R. Molecule B4 returned a binding signal of 0.655 enrichment R. In the case of B5 it was 0.806 enrichment R. The result for B6 reads 0.559 enrichment R; that for B7, 0.472 enrichment R; that for B8, 0.818 enrichment R. In the case of B9 it was 1.09 enrichment R; in that of B10, 1.37 enrichment R; in that of B11, 0.714 enrichment R. B12 yielded a binding signal of 0.747 enrichment R. In the case of B13 it was 0.244 enrichment R; in that of B14, 0.435 enrichment R. In the case of B15 it was 0.67 enrichment R; in that of B16, 0.567 enrichment R. B17 had a binding signal of 0.375 enrichment R. In the case of B18 it was 1.02 enrichment R. As for B19, the binding signal was 0.87 enrichment R. The result for B20 reads 1.14 enrichment R; that for B21, 0.823 enrichment R; that for B22, 1.1 enrichment R.
